Experimental findings from article PMC3218832 are described below.

Targets include RELARELA (p65 homodimer) (Homo sapiens, UniProt Q04206 1-307); p50p50 homodimer (Homo sapiens, UniProt P19838 7-356); RELB subunit;p50 subunit (Homo sapiens;Homo sapiens, UniProt Q01201;P19838 120-401;7-356).
Experiment in all cases: protein binding microarray; high values mean tight binding
Conditions in all cases: dsDNA, one strand shown

The target of another assay is T1, p52p52 homodimer (Homo sapiens, UniProt Q00653 4-332).
T1 sequence: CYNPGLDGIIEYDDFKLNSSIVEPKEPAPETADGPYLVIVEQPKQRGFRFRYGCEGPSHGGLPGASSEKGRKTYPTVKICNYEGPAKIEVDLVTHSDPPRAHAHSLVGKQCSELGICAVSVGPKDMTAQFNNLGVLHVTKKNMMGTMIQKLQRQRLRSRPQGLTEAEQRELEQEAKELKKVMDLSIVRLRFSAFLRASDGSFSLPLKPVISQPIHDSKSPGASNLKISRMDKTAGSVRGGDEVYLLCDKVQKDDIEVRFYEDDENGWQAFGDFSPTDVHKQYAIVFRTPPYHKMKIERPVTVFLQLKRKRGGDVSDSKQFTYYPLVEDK

The target of assay [1] is RELA (p65) subunit of heterodimer;p50 subunit (Homo sapiens;Homo sapiens, UniProt Q04206;P19838 1-307;7-356).
In assay [2] the target is RELA (p65) subunit of heterodimer;p52 subunit (Homo sapiens;Homo sapiens, UniProt Q04206;Q00653 1-307;4-332).
The target in another assay is T2, RELB subunit;p52 subunit (Homo sapiens;Homo sapiens, UniProt Q01201;Q00653 120-401;4-332).
T2 sequence 1: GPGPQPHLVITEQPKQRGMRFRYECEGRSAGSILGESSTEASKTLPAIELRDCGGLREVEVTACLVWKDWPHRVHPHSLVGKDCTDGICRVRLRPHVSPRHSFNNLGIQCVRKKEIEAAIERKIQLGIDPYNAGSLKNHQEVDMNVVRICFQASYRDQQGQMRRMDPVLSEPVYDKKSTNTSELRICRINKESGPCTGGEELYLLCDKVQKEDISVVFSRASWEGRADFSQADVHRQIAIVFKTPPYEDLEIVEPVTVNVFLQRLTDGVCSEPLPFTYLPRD
T2 sequence 2: T1 sequence

Assay [3] addresses C-Rel subunit;p50 subunit (Homo sapiens;Homo sapiens, UniProt Q04864;P19838 1-285;7-356).
For assay [4], the target named is T3, C-Rel subunit;p52 subunit (Homo sapiens;Homo sapiens, UniProt Q04864;Q00653 1-285;4-332).
T3 sequence 1: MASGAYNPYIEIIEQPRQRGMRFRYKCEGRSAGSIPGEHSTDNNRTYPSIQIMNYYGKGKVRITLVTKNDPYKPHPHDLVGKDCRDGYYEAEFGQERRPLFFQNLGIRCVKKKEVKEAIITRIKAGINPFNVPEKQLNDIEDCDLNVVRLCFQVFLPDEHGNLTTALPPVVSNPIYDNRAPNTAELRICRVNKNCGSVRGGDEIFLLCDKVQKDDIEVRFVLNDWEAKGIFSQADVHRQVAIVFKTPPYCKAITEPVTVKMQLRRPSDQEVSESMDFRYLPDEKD
T3 sequence 2: T1 sequence

Chain of RELA (p65) subunit of heterodimer;p50 subunit (Q04206 1-307, chain 1 of 2): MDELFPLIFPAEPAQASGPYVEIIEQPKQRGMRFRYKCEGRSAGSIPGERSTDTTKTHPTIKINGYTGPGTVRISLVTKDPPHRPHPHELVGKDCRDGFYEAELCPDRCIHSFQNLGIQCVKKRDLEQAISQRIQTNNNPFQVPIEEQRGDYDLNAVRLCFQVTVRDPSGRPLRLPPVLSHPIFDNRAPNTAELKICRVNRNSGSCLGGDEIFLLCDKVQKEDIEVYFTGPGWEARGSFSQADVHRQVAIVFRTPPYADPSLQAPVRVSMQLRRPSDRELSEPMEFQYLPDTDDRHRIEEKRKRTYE
Chain of RELA (p65) subunit of heterodimer;p50 subunit (P19838 7-356, chain 2 of 2): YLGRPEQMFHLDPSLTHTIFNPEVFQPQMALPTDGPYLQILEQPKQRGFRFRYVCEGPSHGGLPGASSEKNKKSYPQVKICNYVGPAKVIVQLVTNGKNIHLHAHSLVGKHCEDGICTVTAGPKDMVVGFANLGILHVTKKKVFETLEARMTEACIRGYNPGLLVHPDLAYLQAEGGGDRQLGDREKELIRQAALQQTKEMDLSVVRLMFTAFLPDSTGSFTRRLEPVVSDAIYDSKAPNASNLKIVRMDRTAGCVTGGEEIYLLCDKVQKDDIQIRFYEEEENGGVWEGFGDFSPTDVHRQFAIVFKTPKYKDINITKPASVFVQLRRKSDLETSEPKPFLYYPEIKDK
Chain of RELARELA (p65 homodimer) (Q04206 1-307): as the sequence (Q04206 1-307, chain 1 of 2) above
Chain of p50p50 homodimer (P19838 7-356): as the sequence (P19838 7-356, chain 2 of 2) above

Turning to CAATTGCTCCC, the binding signal with RELARELA (p65 homodimer) was -0.396 z-score; with p50p50 homodimer, -0.852 z-score; in the assay with p52p52 homodimer it was -0.46 z-score; in assay [1], -0.685 z-score; in assay [2], -0.589 z-score; in the assay with RELB subunit;p50 subunit, -0.487 z-score. Moreover, the binding signal with RELB subunit;p52 subunit is -0.531 z-score; in [3] it was -0.849 z-score; in assay [4], -0.604 z-score.

For AGAGGTTCCCC, the binding signal with RELARELA (p65 homodimer) was determined as 0.439 z-score; with p50p50 homodimer, 1.06 z-score; with p52p52 homodimer, 1.33 z-score; in [1], 1.54 z-score; in assay [2], 1.33 z-score; with RELB subunit;p50 subunit, 1.41 z-score. In addition, the binding signal with RELB subunit;p52 subunit turned out to be 1.64 z-score; in assay [3], 1.37 z-score; in assay [4], 1.14 z-score.

With CGGGTGCCCCC, the binding signal with RELARELA (p65 homodimer) was -0.0899 z-score; with p50p50 homodimer, 0.777 z-score; with p52p52 homodimer, 0.373 z-score; in assay [1], 0.794 z-score; in assay [2] it was 0.707 z-score; with RELB subunit;p50 subunit, 0.779 z-score. For the same sequence, the binding signal in the assay with RELB subunit;p52 subunit is 1.05 z-score; in assay [3], 0.974 z-score; in assay [4], 0.84 z-score.

Consider GGAGATTCCCC, for which the binding signal with RELARELA (p65 homodimer) came out at 2.94 z-score; with p50p50 homodimer, 1.13 z-score; in the assay with p52p52 homodimer it was 2.51 z-score; in [1] it was 2.35 z-score; in assay [2], 2.22 z-score; with RELB subunit;p50 subunit, 2.06 z-score. Moreover, the binding signal stood at 2.22 z-score in the assay with RELB subunit;p52 subunit, 1.88 z-score in assay [3] and 2.2 z-score in [4].

With GAGTTATCCCT, the binding signal in the assay with RELARELA (p65 homodimer) was -0.151 z-score; in the assay with p50p50 homodimer, 0.156 z-score; with p52p52 homodimer, 0.345 z-score; in [1] it was -0.075 z-score; in assay [2] it was 0.135 z-score; with RELB subunit;p50 subunit, 0.201 z-score. In addition, the binding signal is 0.304 z-score in the assay with RELB subunit;p52 subunit, -0.0693 z-score in assay [3] and -0.00956 z-score in [4].

Consider CAATTCCTCCT, for which the binding signal with RELARELA (p65 homodimer) was 0.0653 z-score; with p50p50 homodimer it was -1.06 z-score; with p52p52 homodimer it was -0.655 z-score; in assay [1], -0.688 z-score; in assay [2], -0.609 z-score; with RELB subunit;p50 subunit it was -0.871 z-score. The binding signal is -0.932 z-score with RELB subunit;p52 subunit, -0.776 z-score in assay [3] and -0.597 z-score in assay [4].

In the case of AAATAGATCCC, the binding signal in the assay with RELARELA (p65 homodimer) was -0.751 z-score; in the assay with p50p50 homodimer it was -0.68 z-score; with p52p52 homodimer, -0.334 z-score; in assay [1], -0.662 z-score; in [2], -0.554 z-score; in the assay with RELB subunit;p50 subunit, -0.403 z-score. Besides, the binding signal was -0.661 z-score in the assay with RELB subunit;p52 subunit, -0.87 z-score in [3] and -0.679 z-score in assay [4].

As for GGAGAAGTCCT, the binding signal in the assay with RELARELA (p65 homodimer) is 0.391 z-score; in the assay with p50p50 homodimer, -0.831 z-score; in the assay with p52p52 homodimer it was -0.506 z-score; in assay [1] it was -0.525 z-score; in assay [2], -0.585 z-score; with RELB subunit;p50 subunit, -0.798 z-score. Besides, the figures for the binding signal (in the assay with RELB subunit;p52 subunit; in [3]; in assay [4]) were -0.864 z-score, -0.433 z-score and -0.307 z-score, respectively.

Turning to GGGTTCGTCCC, the binding signal in the assay with RELARELA (p65 homodimer) was 0.22 z-score; with p50p50 homodimer, 0.238 z-score; in the assay with p52p52 homodimer, 1.59 z-score; in assay [1], 0.186 z-score; in assay [2] it was 1.09 z-score; with RELB subunit;p50 subunit it was 0.251 z-score. Also, the binding signal was 0.438 z-score with RELB subunit;p52 subunit, 0.489 z-score in assay [3] and 0.747 z-score in [4].

For AGATATTCCCC, the binding signal was determined as 1.8 z-score with RELARELA (p65 homodimer); 1.31 z-score in the assay with p50p50 homodimer; 2.2 z-score with p52p52 homodimer; 2.03 z-score in [1]; 1.99 z-score in assay [2]; 1.8 z-score with RELB subunit;p50 subunit. In addition, the binding signal with RELB subunit;p52 subunit was determined as 1.96 z-score; in [3], 1.64 z-score; in [4] it was 1.71 z-score.

Turning to GAGAATTCCCT, the binding signal with RELARELA (p65 homodimer) turned out to be 1.81 z-score; with p50p50 homodimer, 1.39 z-score; in the assay with p52p52 homodimer, 2.1 z-score; in [1], 1.68 z-score; in assay [2] it was 1.6 z-score; in the assay with RELB subunit;p50 subunit, 1.65 z-score. Besides, the binding signal with RELB subunit;p52 subunit worked out at 1.74 z-score; in [3], 1.43 z-score; in [4] it was 1.33 z-score.

In the case of GGGTGTTCCCC, the binding signal in the assay with RELARELA (p65 homodimer) came to 1.97 z-score; in the assay with p50p50 homodimer, 0.783 z-score; with p52p52 homodimer it was 3.21 z-score; in [1], 2.14 z-score; in [2], 2.7 z-score; with RELB subunit;p50 subunit it was 2.21 z-score. Further, the figures for the binding signal (with RELB subunit;p52 subunit; in assay [3]; in assay [4]) were 2.06 z-score, 1.68 z-score and 2.56 z-score, respectively.

As for GAGTGCGTCCT, the binding signal was -0.395 z-score in the assay with RELARELA (p65 homodimer); -1.33 z-score with p50p50 homodimer; -0.581 z-score with p52p52 homodimer; -0.981 z-score in assay [1]; -0.769 z-score in [2]; -0.991 z-score with RELB subunit;p50 subunit. Also, the binding signal was -0.844 z-score in the assay with RELB subunit;p52 subunit, -1.14 z-score in [3] and -0.662 z-score in assay [4].

As to GAGGTTGCCCT, the binding signal in the assay with RELARELA (p65 homodimer) was -0.221 z-score; in the assay with p50p50 homodimer it was -1.5 z-score; with p52p52 homodimer it was -0.704 z-score; in assay [1], -0.605 z-score; in [2], -0.676 z-score; with RELB subunit;p50 subunit, -0.817 z-score. Moreover, the binding signal with RELB subunit;p52 subunit was -0.624 z-score; in assay [3] it was -0.77 z-score; in assay [4], -0.503 z-score.

Turning to AAAAACCTCCC, the binding signal in the assay with RELARELA (p65 homodimer) was 0.0581 z-score; with p50p50 homodimer, 0.2 z-score; in the assay with p52p52 homodimer it was -0.135 z-score; in assay [1], 0.166 z-score; in [2], -0.13 z-score; with RELB subunit;p50 subunit it was 0.0831 z-score. Also, the figures for the binding signal (in the assay with RELB subunit;p52 subunit; in assay [3]; in assay [4]) were 0.117 z-score, 0.28 z-score and 0.0846 z-score, respectively.
